This is a sample that favours compounds with a hit; in the whole collection about 6.2% have one here.
KB-V1 MDR tox – KB-V1 MDR subline cytotoxicity; KB-V1 MDR cells viability, CellTiter-Glo, 72 h; Potency, µM (highest dose often 46.1 µM), hits mostly cytotoxic; 400,000 tested, 3.4% active; AID 1347076; also: nearly all actives have a fitted effect of over 60% in size
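Drug-selected KB-V1 cells, grown in DMEM lacking phenol red with 10% FBS, receive compound titrations; after three days at 37 degrees C, surviving cell ATP is quantified by CellTiter-Glo luminescence and responses normalized and curve-fitted.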
HT1080 IDH1KD tx – toxicity to HT-1080 IDH1 knockdown cells (counter line); Potency, µM (highest dose often 46.1 µM), actives largely listed as cytotoxic; AID 686971; HT-1080 IDH1 knockdown viability, ATP luminescence, 48 h; 360,000 tested, 2% active
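% activity derives from luminescence (CellTiter-Glo), normalised to DMSO and no-cell wells. HT-1080-IDH1KD cells, 750/well, had 48 h compound exposure at 37 °C.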
KB-3-1 cytotox – KB-3-1 parental cell cytotoxicity; KB-3-1 viability, CellTiter-Glo ATP luminescence, 72 h; Potency, µM (top dose mostly 46.1 µM), hits mostly cytotoxic; 400,000 tested, 1.4% active; AID 1347075; also: nearly all actives have a fitted effect of over 60% in size
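Luminescent ATP read-out (CellTiter-Glo) measures survival of drug-naive KB-3-1 cells after 72 h compound exposure at 37 °C. Titration series was screened from lowest to highest concentration, with DMSO vehicle plates as background controls.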
S2 tox – reduces viability in counter-screen for ATXN expression inhibitors. 400,000 tested, 0.49% active. S2 cells (HEK-293 line with an ATXN2-luciferase reporter) viability, CellTiter-Fluor protease fluorescence, 24 h. Potency, µM (highest dose often 56.7 µM), actives largely listed as cytotoxic; also: nearly all actives have a fitted effect of over 40% in size
HT1080NT lethal – kills 2HG-producing HT-1080-NT fibrosarcoma cells; HT-1080-NT fibrosarcoma viability, CellTiter-Glo ATP luminescence, 48 h; Potency, µM (series often up to 46.1 µM), hits mostly cytotoxic; 360,000 tested, 1.6% active;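 also: NT is the 2HG producing partner of a matched IDH1 knockdown line; nearly all actives have a fitted effect of over 55% in size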
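Compounds were tested in concentration-response format on HT-1080-NT cells for 48 hours at 37 degrees C. Cell viability came from CellTiter-Glo luminescence; curves were classified by r2, response magnitude and activity.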
ATXN2 expr inh – ATXN2 expression inhibition; Potency, µM (top dose mostly 57 µM), usual class: inhibitors; HEK-293 ATXN2-luciferase reporter, luminescence, 24 h; 360,000 tested, 0.72% active; also: nearly all actives have a fitted effect of over 55% in size
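qHTS (up to 57 uM final) was run with 24 h compound exposure of reporter cells at 37 °C. Each well was multiplexed: SteadyGlo luminescence measured ATXN2-luciferase expression after a fluorogenic Gly-Phe-AFC viability readout (25 uM final).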
A number is an active result; 0 = inactive; ? = inconclusive; - = no result given; [ ] = another dose, or the depositor's remark. Calls follow the shape of the dose curve; as a rule, active = well fitted curve in the direction sought with a large enough effect; inconclusive = small, poorly fitted or top-dose-only effect, or another doubt; inactive = no such curve, though single readings can be large; an effect the other way counts as inactive or inconclusive.

SMILES	KB-V1 MDR tox	HT1080 IDH1KD tx	KB-3-1 cytotox	S2 tox	HT1080NT lethal	ATXN2 expr inh
CC(=O)c1cccc(NC(=O)C(Sc2ncnc3ccccc23)c2ccccc2)c1 (stereo not given)	0	0	0	0	0	0
Cn1c(=O)c2cc(NC(=O)CCc3ccccc3)ccc2n1-c1ccccc1F	0	7.3µM	?	?	?	0
CN1CCC(CNc2ccc3ncc(-c4cccc(OC(F)(F)F)c4)n3n2)CC1	-	-	-	-	-	24µM
Nc1cccc(C(=O)OCC(=O)Nc2cccc3c2C(=O)c2ccccc2C3=O)c1	0	?	0	0	0	0
COc1ccc(CCNC(=O)c2nnn(-c3cccc(C)c3)c2N)cc1OC	9.2µM	0	0	0	0	0
CSc1ccc(-c2nc3cccc(C)n3c2Nc2ccc3c(c2)OCO3)cc1	0	-	0	?	-	0
COc1ccc(S(=O)(=O)N(CC(=O)Nc2ccc(S(=O)(=O)N3CCOCC3)cc2)c2ccccc2)cc1	5.2µM	0	?	0	0	0
Cc1ccc2oc(=O)c3cnn(CC(=O)N4CCN(c5ccccc5F)CC4)c3c2c1	0	-	0	-	-	-
CCN(Cc1ccccc1)c1ncnc2c1nnn2C	0	-	0	-	-	-
CC(=O)Nc1ccc(SC[C@H](C)CN2CC[C@H](C(C)(C)C)CCC2=O)cc1	?	0	0	28.2µM	0	?
Cc1ccc(C(=O)N2CCN(Cc3ccc4c(c3)OCO4)CC2)c(Cl)c1	0	16µM	?	?	0	0
CC(C)(C)C1CCc2c(sc(NC(=O)c3noc4c3CCCC4)c2C#N)C1 (stereo not given)	?	-	0	0	-	0
O=C(Nc1ccc(OCC(F)(F)C(F)F)c(C(F)(F)F)c1)c1ccc(Cl)cc1	?	15µM	?	0	26µM	?
COc1ccc(-c2nnc(SC(C)C(=O)Nc3nccs3)n2-c2ccccc2)cc1OC (stereo not given)	14.6µM	0	0	?	0	0
COc1ccc(NC(=O)c2ccco2)cc1NC(=O)COc1cc(C)ccc1C(C)C	?	-	0	0	-	0
Clc1ccc(-c2nc(NCCCN3CCOCC3)c3ccccc3n2)cc1	?	?	0	0	23.1µM	?
CCCCCCCCCCCCCCC[C@@H](O)[C@@H](N)CO	?	0	0	?	18µM	0
Cc1cccc(NC(=O)c2sc3nc(-c4ccc(F)cc4)cn3c2C)n1	?	0	0	?	0	?
C=CCNc1nc(Nc2ccc(OC)cc2)nc(OC)n1	0	0	0	0	0	0
CC(=O)c1c(C)oc2ccc(NS(=O)(=O)c3ccc(F)cc3C)cc12	10µM	0	0	0	0	0
CC(C)CCNC(=O)c1ccc(NC(=O)N2CCCCc3ccccc32)cc1	?	-	0	0	-	0
O=C(NCCc1cccs1)c1ccc(Cn2c(SCc3ccc(F)cc3)nc3cccnc32)cc1	0	-	0	-	-	-
COCCCN1C(=O)c2[nH]nc(-c3cc(C)cc(C)c3O)c2C1c1ccc(O)c(OC)c1 (stereo not given)	20.6µM	0	?	0	0	0
COc1cccc(-c2nc(C(N)=O)c3[nH]c(=O)n(-c4cccc(Cl)c4)c3n2)c1OC	0	0	0	0	0	0
O=C(Nc1ccccc1F)c1coc(=O)c(Br)c1	0	0	0	?	0	0
SMILES	KB-V1 MDR tox	HT1080 IDH1KD tx	KB-3-1 cytotox	S2 tox	HT1080NT lethal	ATXN2 expr inh
CN(C)CC(C)(C)CNc1nn2c(-c3ccccc3)nnc2cc1C1CCC1	-	-	-	-	-	0.77µM
O=C1Nc2cc(C(=O)NCCCN3CCCC3)ccc2S/C1=C\c1ccccc1	0	?	0	?	0	-
COc1cccc(N/C(SC)=C(/C#N)C(=O)NCc2cccs2)c1	?	0	0	-	0	0
Cc1nc2ccccc2n1CC(=O)NCc1ccccc1	6.51µM	0	?	0	0	0
Cn1c(CNC(=O)CSc2n[nH]c(-c3ccccc3Cl)n2)nc2ccccc21	0	-	0	-	-	-
CCc1nc(Nc2ccc(OC)cc2OC)c2oc3ccccc3c2n1	0	15µM	0	0	?	0
Cc1ccc(C)c(-c2nnc(NC(=O)C3=COCCO3)o2)c1	0	0	0	0	0	0
CCOC(=O)c1c(CSc2nc(C)cc(C)c2C#N)n(C)c2cc(Br)c(OC(C)=O)cc12	?	0	?	0	?	?
CC(=O)N1N=C(c2ccccc2)CC1c1cn(Cc2ccccc2)c2ccccc12 (stereo not given)	14.6µM	?	?	0	?	0

Assay outcomes from PubChem BioAssay.
